For 29 compounds, outcome results are on record in PubChem BioAssay AID504942 (Broad Institute, 2011).

The structures appear in SMILES notation. Measured potencies and affinities stand elsewhere. The source made the active and inactive calls. The rule behind the calls is not given here.

The nature of this assay: toxicity to human HeLa cells – cell-based, 48 h, plate reader, cherry-picks, cytotoxicity control, dose response (AID 504942).

With `N#CC(c1ccc(Cl)nn1)c1ccccc1Cl` (centres undefined), the compound was called inactive. The value for `CCOC(=O)c1ccc(N2Cc3ccccc3C2=N)cc1` was “inactive”; that for `CSC1=N/C(=C\C=C\c2cccs2)C(=O)S1` was “inactive”.

With `N#CC(c1ccc(Cl)cc1)c1cccc(Cl)n1` (centres undefined), the call was inactive. The value for `Cc1ccc(S(=O)c2ccc(C)cc2)cc1` was “inactive”; that for `N#CCn1c(C2CCCCC2)nc2ccccc2c1=O` was “inactive”; that for `O=C(NC1CCSC1)c1cccc(Cl)c1` (centres undefined) was “inactive”. On to `Cc1cc(C)nc(N(C#N)Cc2ccccc2)n1`, for which the outcome was inactive. On to `N#CC(c1ccc(Cl)cc1)c1ncc(C(F)(F)F)cc1Cl` (centres undefined), for which the result was inactive. As for `Cn1cccc1C(C#N)c1cccc(F)c1C#N` (centres undefined), the compound was classed as inactive. For the compound `C=CCOC(=O)c1ccc(-n2cnc(C)n2)nc1`, the compound was classed as inactive. The value for `CSc1nnc(-c2ccc([N+](=O)[O-])cc2)o1` was “inactive”; that for `Cc1cccc(C(C#N)c2ccc(Cl)nn2)c1` (centres undefined) was “inactive”. For `O=[N+]([O-])c1ccc(N2CCCCC2)nc1` the value was “inactive”; for `C#CCSc1ncc(-c2ccccc2)cn1`, “inactive”.

In the case of `N#CN(Cc1ccccc1)Cc1ccccc1`, the compound was classed as inactive.

On to `O=C(NCC1CC1)c1cc([N+](=O)[O-])cc([N+](=O)[O-])c1`, for which the call was inactive.

With `N#CC(Sc1ccccn1)c1ccc(Cl)cc1` (centres undefined), the outcome was inactive.

Consider `Cc1cc(NC(=O)c2cc([N+](=O)[O-])cc([N+](=O)[O-])c2C)no1`, for which the compound was called inactive. For `N#CC(c1cccc(Cl)c1)c1ncc(C(F)(F)F)cc1Cl` (centres undefined) the value was “inactive”; for `CC(C)N=C(NC#N)SCc1ccccc1F`, “inactive”. The value for `Clc1ccc2scc(CN3CCCC3)c2c1` was “inactive”; that for `CCOC(=O)c1ccc(-c2ccc(C=O)o2)cc1` was “inactive”; that for `Cc1cc(S(=O)(=O)NCC2CC2)c(Cl)cc1Cl` was “inactive”. `CCOC(=O)c1ccc(-c2ccc(CO)o2)cc1`: the compound was classed as inactive. The value for `COc1ccc(C(C#N)c2ccc(Cl)nn2)cc1` (centres undefined) was “inactive”. For `O=C1C2C3C=CC(C4CC34)C2C(=O)N1Cc1ccco1` (centres undefined) the value was “inactive”. The value for `Cc1ccc(C(C#N)c2ccc(Cl)nn2)cc1` (centres undefined) was “inactive”; that for `Cc1ccc2nc(-c3ccc4c(c3)OCCO4)cn2c1` was “inactive”.
